103 compounds from ChEMBL document CHEMBL4513216, “Probing the Open Global Health Chemical Diversity Library for Multistage-Active Starting Points for Next-Generation Antimalarials” (ACS Infect Dis, 2020) can be followed below.

Molecules are shown by their SMILES. The campaign covered roughly 69,000 compounds. About 8,600 (12%) showed an effect of 50% or more. The sample as a whole holds a higher share of strong results than the screen did.

For the test, the system named is Plasmodium berghei. The test is described as follows: Screen against P. berghei liver stage (PbLuc), transformed with Luciferase, at 10uM. Type of test: functional, HepG2. To be noted: tested at 10 uM.
For `CCOc1ccc(NC(=O)NCc2cccnc2OCC)cc1`, the INHIBITION is given as 13.6%. Then `COc1ccc(C2(C(=O)NCc3c(C)ncc4c3CCNC4)CC2)cc1`, with 44.3%; and `CCc1ccc(-c2cn3c(C(=O)N[C@H](C(N)=O)[C@@H](C)O)csc3n2)cc1`, with -171%. Then `O=S(=O)(c1cccnc1)N1CCN(CC(O)c2cccs2)CC1` (stereo not drawn), with -7.28%. Then `c1ccc(N2CC[C@@H]3CN(Cc4ccncc4)CCO[C@@H]3C2)cc1`, with 65.1%; and `O=C(c1ccc(F)cc1)N1CCC2(CCN(Cc3ccccn3)C2=O)C1` (stereo not drawn), with 2.79%; and `Cc1ccc(Cl)cc1NCc1nc2[nH]c(C)c(C)c(=O)n2n1`, with 18.3%.

Take `COc1ccc(CNCc2ccnc(N3CCCCC3)c2)cc1OC`: the INHIBITION was 37.2%.

As to `Cc1nc(CN2CCCC2Cn2cccn2)nc2ccccc12` (stereo not drawn), the INHIBITION stood at 27.6%. Under `CCOC(=O)C1(O)CCN(C(=O)Nc2cccc(CC)c2)CC1` stands -41.8%; under `Cc1ccc(Cl)cc1-n1nnnc1C1(N2CCCC2)CCCCC1`, 63.9%; under `Cc1cc(C)n(CC(=O)N2CCC(c3nc(C(C)C)no3)CC2)n1`, -6.42%. Under `c1coc(CN2CCCn3c(CN4CCOCC4)nnc3C2)c1` stands -4.26%; under `CSc1cccc(CN(C)C(=O)c2ccc(C3CCCNC3)cc2)c1` (stereo not drawn), 9.56%; under `Cc1cc(N2CCCC2c2nccnc2C)ncn1` (stereo not drawn), 26.8%. For the compound `Cc1ccccc1C1(C(=O)NCCN2CCCC(C)C2)CCOCC1` (stereo not drawn), the INHIBITION came to 49.8%. Then `Cc1nc(CN2CCc3ncnc(-c4ccc(F)cc4)c3CC2)cs1`, with 15.4%; and `Cc1nnc(N2CC[C@@]3(O)CCNC[C@H]3C2)c2ccccc12`, with 25.8%; and `O[C@H]1[C@H](NCCc2cnccn2)c2ccccc2C12CCNCC2`, with 57.8%. Then `CCN1CCn2c(C)cnc2C12CCN(C(=O)Cc1ccccc1)CC2`, with 30.9%; and `CC(C)c1nc(CC(=O)Nc2nc(CN3CCCCCC3)cs2)cs1`, with 59.7%; and `Cn1cc(-c2csc(N3CCSCC3)n2)cn1`, with -42.1%.

Consider `Cc1nnc(NCc2ccccc2Cl)c(C#N)c1C`, for which the INHIBITION is reported as 49.9%. As for `O=C(NCC1CC[C@@]2(CNCCOC2)O1)c1cnccn1` (stereo partly drawn), the INHIBITION came out at 5.36%. Then `Cc1nc(N2CCOCC2)nc2c1CCN(Cc1ccsc1)CC2`, with 60.5%; and `Cc1ccc(C(=O)N2CCC3(CC2)CN(CCN(C)C)C(=O)O3)c(F)c1`, with 42.1%. Then `Nc1nccnc1C1CN(C(=O)c2ccc3c(c2)OCO3)CCO1` (stereo not drawn), with 11.1%; and `COc1ccc(C(=O)N(C)Cc2nnc3ccccn23)c(OC)c1OC`, with -8.11%; and `CCOc1ccc(C(=O)CCC(=O)N(C)Cc2cnccn2)cc1C`, with 40.6%. Then `O=C(CN(Cc1ccccc1)CC1CCOCC1)NC(=O)NC1CC1`, with 55.1%.

Turning to `Cc1noc(C)c1CCC(=O)N[C@@H]1CCC[C@@H](Oc2cccnc2)[C@@H]1O`, the INHIBITION was determined as -27.1%. Consider `Cc1cc(C)n(C2CN(CCC(N)=O)C2)n1`, for which the INHIBITION is -4.96%. Then `CC(C)C1SCC(=O)Nc2c1cnn2-c1ccc(F)cc1` (stereo not drawn), with 8.99%; and `CCS(=O)(=O)c1ccc(N2CCC(NC(=O)C3CCCCC3)CC2)cc1`, with 37.7%. Under `CC(C)n1cnnc1CN(C)C(=O)C1CCCN(CC(N)=O)C1` (stereo not drawn) stands 4.25%; under `CCSc1cc(C(=O)NCc2ccc(C(=O)NC)cc2)ccn1`, 76.5%; under `O=C(NCCCN1CCCCC1)c1ccc(-n2ccc3ccccc32)s1`, 84.5%. Then `Cn1cc(CNCCNc2ncc(Cl)cc2Cl)cn1`, with -14.5%; and `Cc1ccc(CNC(=O)NCc2nccn2C)c(OC(C)(C)C)c1`, with 43.5%; and `Cn1c(Cn2ncc(N3CCCC3)cc2=O)nc2ccccc21`, with 37.6%. As to `CN(C)CCN1CCOCC2(CCCN(C(=O)Cc3ccccc3)C2)C1` (stereo not drawn), the INHIBITION is given as 29%. Then `CN(Cc1nnc2n1CCC2)C(=O)c1ccc2c(c1)OCCO2`, with -2.53%; and `c1cnc(Nc2ccc(C3CCCCN3)cn2)cn1` (stereo not drawn), with -15.1%; and `CCn1cc(CN2CCCN(C(=O)C3(C)CCOCC3)CC2)cn1`, with 55.4%. Under `O=C(O)C1CCCN1c1nc(C2CC2)cc(C(F)(F)F)n1` (stereo not drawn) stands 14.3%. Then `Cc1ccc(CN2CCN(C(=O)CCc3nc(Cl)n[nH]3)CC2=O)cc1`, with 29.4%. Turning to `CC(C)c1cc(N2CC[C@H](F)C2)n2nccc2n1`, the INHIBITION came to 65.7%.

With `Cc1occc1C(=O)N1CCCC2(CCN(c3ccccc3)C2=O)C1` (stereo not drawn), the INHIBITION is given as -54.5%. As to `CNc1cc(N2CCCC2CNCc2cscn2)ncn1` (stereo not drawn), the INHIBITION amounted to -2.35%. Under `Cc1ccc(C(=O)NCCSCc2cccs2)cn1` stands 8.75%. Then `Cc1ccc(O)c(CN2CCc3nc(-c4cccnc4)nc(O)c3C2)c1`, with 32.8%.

Take `CC(C)(C)n1cc(CNc2ccc(CNS(C)(=O)=O)cc2)cn1`: the INHIBITION was 74.4%.

In the case of `CC(=O)N1CCCN(C(=O)c2ccc(Cn3ccccc3=O)o2)CC1`, the INHIBITION is listed as 19.45%.

As to `O=C(NCCCN1CCOCC1)c1ccn(-c2ccc3ccccn23)n1`, the INHIBITION amounted to 39.8%. Take `COCc1cccc(S(=O)(=O)Nc2ncc(C)s2)c1`: the INHIBITION is listed as 14.2%. Take `O=C(COC1CCCC1)Nc1ncn(CC(=O)N2CCCCCC2)n1`: the INHIBITION worked out at 8.75%. Then `COCC(=O)N1CCC2(CC1)CN(c1ccccn1)CCO2`, with 62.5%; and `COCCCN(Cc1ccccn1)S(=O)(=O)N(C)C`, with 32.8%; and `N#Cc1ccc(CN2C(=O)c3ccccc3CS2(=O)=O)c(F)c1`, with 15.2%.

On to `COc1cc(OC)c(C2CC(=O)Oc3cc(C)[nH]c(=O)c32)cc1OC` (stereo not drawn), for which the INHIBITION is 4.07%.

As to `Cc1cnn(CCNCc2csc(-c3ccc(C(N)=O)cc3)n2)c1`, the INHIBITION is 43.6%. Then `CNC(=O)c1cnc(/C=C/c2cc(OC)c(OC)c(OC)c2)s1`, with 53.5%. Then `Cc1cc(C)c(S(N)(=O)=O)cc1C(=O)NCCN1CCC(C)CC1`, with -7.83%; and `N#Cc1c(Cl)nsc1NCc1ccc(N2CCSCC2)cc1`, with 59.5%. Under `O=C(c1nnn(-c2ccccc2)n1)N(CCO)CCO` stands -7.77%; under `Cc1nonc1CN1CC[C@@](O)(C2CCOCC2)[C@H](C)C1`, 47.7%.

With `Cc1c(C2CCCN(C(=O)c3ccn(C)n3)C2)n2c(nc1=O)CCC2` (stereo not drawn), the INHIBITION is -9.32%. With `CN1CCN(C(=O)N2CCC3(CCCN(C4CCOCC4)C3=O)C2)CC1` (stereo not drawn), the INHIBITION is recorded as -1.15%. Then `CCc1c(C)nn2c(O)cc(C3CCN(C(=O)c4ccn(C)n4)C3)nc12` (stereo not drawn), with 3.623%; and `COc1ccc(C(=O)C2CCCN(Cc3ccc(C)o3)C2)c(OC)c1` (stereo not drawn), with 42.9%; and `Fc1cccc(C2CCCN2Cc2nnnn2C2CC2)c1` (stereo not drawn), with 31.1%.

As for `O=C(NCC1CCCO1)N1CCN(Cc2ccc3c(c2)CCO3)CC1` (stereo not drawn), the INHIBITION is listed as -21.5%. With `CNC(=O)COC1COC2(CCN(c3ccc(C)nn3)CC2)C1` (stereo not drawn), the INHIBITION stood at 54.1%.

Turning to `CC(C)(C)n1ncc(NCCc2ccccc2C(F)(F)F)c(Cl)c1=O`, the INHIBITION is on record as 76.6%. Then `COCC(=O)N1CCC(Cc2nccnc2-c2c(C)n[nH]c2C)C1` (stereo not drawn), with 17.4%. Under `Cc1cnn(CCC(=O)N2CCN(c3nc(C)cs3)CC2)c1` stands 62.8%. Then `Cn1ccc(C(=O)N2CCc3[nH]nc(Nc4ccccc4)c3C2)n1`, with 17.04%; and `CN(C)C(=O)N1Cc2ccccc2C2(CCNCC2)C1`, with 12.4%; and `CCc1noc(CN2CCN(c3nccs3)CC2)n1`, with 19.5%. Turning to `CC(=O)N1CCC2(CCCN(C(=O)c3ccc(Cl)c(C(F)(F)F)c3)C2)C1` (stereo not drawn), the INHIBITION is recorded as 28.7%.

On to `CCCS(=O)(=O)NCCn1ccc(-c2cccs2)n1`, for which the INHIBITION is 34.6%. Then `O=C(O)c1ccc(CN2CCC(c3ccnc4ccnn34)CC2)cc1`, with 13.5%. Then `COc1ccc(C2CCN(S(=O)(=O)CCCC#N)CC2)cc1`, with 59.1%. Then `CCOCC1CN(Cc2ccoc2)Cc2nn(C)cc21` (stereo not drawn), with 16.8%. Turning to `COc1ccc(-c2nnc([C@H]3CCN(C4CCC4)C3)o2)cc1`, the INHIBITION came to 57.8%. Under `CN(Cc1ccccc1)C(=O)CN1CCOC(Cn2cncn2)C1` (stereo not drawn) stands -9.37%; under `COc1nn(C)cc1C(=O)N1CCC(c2ccccc2)C1` (stereo not drawn), 11.8%. Turning to `COCCN1CCCC2(CCN(c3ccsc3)C2=O)C1` (stereo not drawn), the INHIBITION was determined as 39.2%. Then `Cc1ccc(C(=O)NS(=O)(=O)Cc2ccon2)c(C)c1`, with 12.8%; and `CCc1cc(NCCNC(C)=O)nc(N2CCCC2)n1`, with 48.2%; and `CCSCc1ccc(C(=O)N2CCCN(CC)CC2)cc1`, with 47%. In the case of `COc1cc(OC)cc(C(=O)N2CCOCC2c2[nH]ncc2C)c1` (stereo not drawn), the INHIBITION worked out at 46.25%. Under `CCCn1ncc(CN(Cc2ccsc2)Cc2ccco2)c1C` stands 13%; under `COc1ccc(-c2noc(-c3ccc(N4CCC[C@H]4CO)nc3)n2)cc1`, 84.8%. Then `Cc1ccccc1-c1noc(CN2CCC(c3ccn[nH]3)CC2)n1`, with -7.46%. Then `N#CCCN(CC1CCCO1)C(=O)c1ccc(C#N)cc1` (stereo not drawn), with -5.31%; and `COCCN1CCOCC12CCN(C(=O)c1ccoc1)CC2`, with 21.8%.

Take `CO[C@H]1CCN(c2ncc(F)cn2)[C@@H]2CN(Cc3ccco3)C[C@H]12`: the INHIBITION is on record as 49.1%. Then `CCc1nc(C2CCCN2C(=O)CCn2cncn2)no1` (stereo not drawn), with 30.8%. Under `CCn1c(NCc2cccnc2)nc2c(C)nn(C)c2c1=O` stands -9.73%; under `COc1c(CNC2CCSc3ccc(F)cc32)c(C)nn1C` (stereo not drawn), 75.2%. With `Cc1cccc(CN2CCC3(CCN(c4ccccn4)C3)C2=O)c1` (stereo not drawn), the INHIBITION is given as 20.7%. Then `COc1ccc(CNC(=O)Nc2ccc(=O)n(C)c2)cc1`, with 29%.
